Assay results reported in PubChem BioAssay.
Active and inactive are the calls of the source.

Biological target: NADPH oxidase 4 (Homo sapiens) (UniProt Q9NPH5)
Test: compounds shifting NOX4 Amplex Red fluorescence – cell-based, HEK293-NOX4, tetracycline-induced, NOX inhibitor project, primary screen (AID 1160)
Settings: HEK293-NOX4, Amplex Red H2O2 fluorescence, 45 min; higher = more signal, called active from +8 up or from −8 down

Sequence of NADPH oxidase 4 (Homo sapiens) (Q9NPH5 whole entry, looked up): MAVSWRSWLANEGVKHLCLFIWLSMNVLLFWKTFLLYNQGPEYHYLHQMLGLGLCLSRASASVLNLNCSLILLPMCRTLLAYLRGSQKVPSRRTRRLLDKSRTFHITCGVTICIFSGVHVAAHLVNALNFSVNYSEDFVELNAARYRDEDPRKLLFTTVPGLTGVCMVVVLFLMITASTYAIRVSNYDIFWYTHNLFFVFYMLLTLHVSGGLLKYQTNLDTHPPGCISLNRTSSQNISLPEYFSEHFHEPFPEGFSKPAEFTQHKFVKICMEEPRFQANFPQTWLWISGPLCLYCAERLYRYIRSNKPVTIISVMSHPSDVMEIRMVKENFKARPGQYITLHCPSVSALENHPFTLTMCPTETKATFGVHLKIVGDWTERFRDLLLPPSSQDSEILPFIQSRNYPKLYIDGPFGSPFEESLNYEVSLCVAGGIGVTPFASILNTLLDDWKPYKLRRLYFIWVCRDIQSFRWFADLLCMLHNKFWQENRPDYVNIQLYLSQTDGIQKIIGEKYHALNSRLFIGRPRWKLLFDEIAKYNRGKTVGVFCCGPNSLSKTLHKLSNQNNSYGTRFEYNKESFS

z-score, inactive:
CC#CCOCCC=C1c2ccccc2[C@@H](OC)[C@@H]1C 0.936
CCOC(=O)[C@H](CC(C)C)NC(=O)CCC1CC(OC(=O)NCc2ccc3c(c2)OCO3)CC2(CCCC(COC(=O)NCCOc3ccccc3)O2)O1 (stereo not given in full) -1.63
CON=C(C)CCN1CCCCc2nc(C)c(C)cc21 -0.0593
C=CC[C@@H]1C=C[C@H](ON=CC[C@@H]2C=C[C@H](OC(C)=O)[C@@H](COC(C)=O)O2)[C@@H](CO)O1 0.319
C[C@@H]1CC[C@@H](C(=O)O)N[C@H]1c1cccc(N2CCOCC2)c1 0.65
CC(=O)OC[C@H]1O[C@H](CC=NOC[C@@H](O)COCc2ccco2)C=C[C@@H]1OC(C)=O 0.748
CC(CCN1CCc2nc(-c3ccccc3)c(-c3ccccc3)cc2C1)=NO[C@H](C)c1cn([C@H](CO)Cc2ccccc2)nn1 -0.31
CCOC(=O)CCN1C(=O)[C@H]2[C@H]3[C@H](O)[C@H](O)CC(=NNC(=O)OCc4ccc(OC)cc4)[C@H]3CC[C@H]2C1=O 0.619
CC(=O)OC[C@H]1O[C@@H](ON=C(C)CCC(=O)OC[C@H]2O[C@H](C#Cc3ccccc3)C=C[C@@H]2Oc2ccc(C)cc2)[C@H](OC(C)=O)[C@@H](OC(C)=O)[C@@H]1OC(C)=O 1.2
O=C1CCCC=C1C(O)c1ccc([N+](=O)[O-])cc1 (stereo not given) 0.262
